Here are results for one sequence from publication PMC7862700, “An all-to-all approach to the identification of sequence-specific readers for epigenetic DNA modifications on cytosine”.

What all share (assay): DAPPL (digital affinity profiling via proximity ligation, sequencing); 10 mM Tris-HCl pH 7.5, 50 mM NaCl, 1 mM DTT, 4% glycerol, room temperature, 30 min; GST-TFs on glutathione beads, 16-mer random dsDNA library, 0.1% formaldehyde crosslink after washing; high values mean tight binding
In one assay the target is T1, FEV (Homo sapiens, UniProt Q99581 1-238).
T1 sequence: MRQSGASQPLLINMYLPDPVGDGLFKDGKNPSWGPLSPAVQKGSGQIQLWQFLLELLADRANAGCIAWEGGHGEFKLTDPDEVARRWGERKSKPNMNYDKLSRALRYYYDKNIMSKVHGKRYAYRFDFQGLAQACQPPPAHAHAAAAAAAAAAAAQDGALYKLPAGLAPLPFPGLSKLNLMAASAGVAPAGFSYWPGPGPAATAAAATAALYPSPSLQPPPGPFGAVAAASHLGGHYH
The settings on record: protein: recombinant; tags: N-terminal GST; dsDNA, one strand shown. In short, it runs like this: (§1)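 After expression in yeast as GST fusions, human transcription factors were bound to glutathione beads, DNA-barcoded and mixed with a tag-only sample. The pools were incubated with 200 nmole of a 16-mer random double-stranded DNA library in Tris/NaCl/DTT/glycerol buffer (30 min, room temperature), washed and crosslinked with 0.1% formaldehyde. Proximity ligation with BsaI/T4 ligase ran for 1 h at 37 °C, before PCR amplification and sequencing on an Illumina NextSeq500. Binding signal is a hexamer's read frequency for a factor divided by its frequency for the tag-only sample.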

For another assay, the target named is ETV5 (Homo sapiens, UniProt P41161 1-510). The conditions noted are these: protein: recombinant; tags: N-terminal GST; dsDNA, one strand shown. In short, it runs like this:
as §1

Another assay deals with HSF1 (Homo sapiens, UniProt Q00613 1-529). The conditions noted are these: protein: recombinant; tags: N-terminal GST; chain copies: 3; dsDNA, one strand shown. In short, it runs like this:
as §1

A further assay concerns the target T2, SPIC (Homo sapiens, UniProt Q8N5J4 1-248).
T2 sequence: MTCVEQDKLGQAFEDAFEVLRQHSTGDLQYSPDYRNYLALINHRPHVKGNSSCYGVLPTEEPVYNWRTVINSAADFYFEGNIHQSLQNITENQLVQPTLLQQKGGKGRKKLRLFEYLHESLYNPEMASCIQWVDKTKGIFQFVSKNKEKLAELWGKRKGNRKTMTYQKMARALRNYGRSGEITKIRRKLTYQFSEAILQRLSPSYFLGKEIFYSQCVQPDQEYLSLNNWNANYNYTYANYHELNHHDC
The conditions noted are these: protein: recombinant; tags: N-terminal GST; dsDNA, one strand shown. In short, it runs like this:
as §1

The target of another assay is ELF4 (Homo sapiens, UniProt Q99607 1-663). The conditions noted are these: protein: recombinant; tags: N-terminal GST; dsDNA, one strand shown. In short, it runs like this: as §1
For another assay, the target named is T3, ELK4 (Homo sapiens, UniProt P28324-2 1-405).
T3 sequence: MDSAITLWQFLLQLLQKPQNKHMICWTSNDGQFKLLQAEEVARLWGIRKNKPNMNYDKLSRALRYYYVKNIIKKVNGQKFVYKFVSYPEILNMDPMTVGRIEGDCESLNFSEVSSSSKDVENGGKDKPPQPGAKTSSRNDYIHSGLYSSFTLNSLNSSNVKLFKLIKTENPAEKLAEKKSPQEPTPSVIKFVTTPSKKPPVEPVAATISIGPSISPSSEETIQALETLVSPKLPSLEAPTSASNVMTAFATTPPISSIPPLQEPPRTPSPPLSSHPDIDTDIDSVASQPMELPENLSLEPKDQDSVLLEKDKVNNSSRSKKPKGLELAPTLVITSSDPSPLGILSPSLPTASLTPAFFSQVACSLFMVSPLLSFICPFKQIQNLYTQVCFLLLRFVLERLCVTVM
The conditions noted are these: protein: recombinant; tags: N-terminal GST; dsDNA, one strand shown. In short, it runs like this: as §1

In the next assay the target is T4, ETV2 (Homo sapiens, UniProt O00321 1-342).
T4 sequence: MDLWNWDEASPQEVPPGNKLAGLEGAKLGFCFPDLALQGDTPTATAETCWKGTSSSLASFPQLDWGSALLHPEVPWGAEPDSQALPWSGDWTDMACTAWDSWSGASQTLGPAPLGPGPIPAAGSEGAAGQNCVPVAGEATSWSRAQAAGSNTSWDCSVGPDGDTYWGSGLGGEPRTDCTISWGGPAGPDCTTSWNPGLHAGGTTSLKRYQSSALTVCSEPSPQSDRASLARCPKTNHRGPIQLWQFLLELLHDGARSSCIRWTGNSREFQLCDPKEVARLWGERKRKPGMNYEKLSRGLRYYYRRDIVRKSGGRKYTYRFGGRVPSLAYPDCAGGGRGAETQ
The conditions noted are these: protein: recombinant; tags: N-terminal GST; dsDNA, one strand shown. In short, it runs like this: as §1

The target of the next assay is T5, ELF3 (Homo sapiens, UniProt P78545 1-371).
T5 sequence: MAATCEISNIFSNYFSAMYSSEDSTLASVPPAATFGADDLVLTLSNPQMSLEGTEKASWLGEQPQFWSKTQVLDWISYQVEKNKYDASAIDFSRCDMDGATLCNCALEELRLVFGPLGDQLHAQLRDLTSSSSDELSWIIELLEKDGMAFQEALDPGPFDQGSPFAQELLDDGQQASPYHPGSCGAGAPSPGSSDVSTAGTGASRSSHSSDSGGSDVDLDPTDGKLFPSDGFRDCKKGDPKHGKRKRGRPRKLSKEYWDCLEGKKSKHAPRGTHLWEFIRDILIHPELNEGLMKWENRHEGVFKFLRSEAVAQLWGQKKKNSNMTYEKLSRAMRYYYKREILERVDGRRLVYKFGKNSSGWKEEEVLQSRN
The conditions noted are these: protein: recombinant; tags: N-terminal GST; dsDNA, one strand shown. In short, it runs like this:
as §1

The next assay concerns the target CRX (Homo sapiens, UniProt O43186 1-299). The settings on record: protein: recombinant; tags: N-terminal GST; dsDNA, one strand shown. In short, it runs like this: as §1
The next assay has as its target ETV1 (Homo sapiens, UniProt P50549 1-477). The conditions noted are these: protein: recombinant; tags: N-terminal GST; dsDNA, one strand shown. In short, it runs like this: as §1
The next assay has as its target T6, ERF (Homo sapiens, UniProt P50548 1-548).
T6 sequence: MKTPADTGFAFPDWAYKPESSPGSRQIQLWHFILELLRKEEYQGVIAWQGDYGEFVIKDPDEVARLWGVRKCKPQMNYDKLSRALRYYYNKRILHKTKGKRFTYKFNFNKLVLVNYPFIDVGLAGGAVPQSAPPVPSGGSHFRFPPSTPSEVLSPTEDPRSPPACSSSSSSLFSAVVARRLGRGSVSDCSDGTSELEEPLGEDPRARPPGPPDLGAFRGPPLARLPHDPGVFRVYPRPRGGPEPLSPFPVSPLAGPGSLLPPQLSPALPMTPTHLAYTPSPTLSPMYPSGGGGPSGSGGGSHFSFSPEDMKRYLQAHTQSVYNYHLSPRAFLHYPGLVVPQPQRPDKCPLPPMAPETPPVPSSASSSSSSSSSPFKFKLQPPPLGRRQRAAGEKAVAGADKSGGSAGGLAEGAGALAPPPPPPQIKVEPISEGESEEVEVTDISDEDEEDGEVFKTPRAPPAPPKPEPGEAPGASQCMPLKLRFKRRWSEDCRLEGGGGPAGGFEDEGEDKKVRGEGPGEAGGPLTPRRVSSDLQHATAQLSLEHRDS
The conditions noted are these: protein: recombinant; tags: N-terminal GST; dsDNA, one strand shown. In short, it runs like this: as §1

A further assay has as its target T7, ETV3L (Homo sapiens, UniProt Q6ZN32 1-361).
T7 sequence: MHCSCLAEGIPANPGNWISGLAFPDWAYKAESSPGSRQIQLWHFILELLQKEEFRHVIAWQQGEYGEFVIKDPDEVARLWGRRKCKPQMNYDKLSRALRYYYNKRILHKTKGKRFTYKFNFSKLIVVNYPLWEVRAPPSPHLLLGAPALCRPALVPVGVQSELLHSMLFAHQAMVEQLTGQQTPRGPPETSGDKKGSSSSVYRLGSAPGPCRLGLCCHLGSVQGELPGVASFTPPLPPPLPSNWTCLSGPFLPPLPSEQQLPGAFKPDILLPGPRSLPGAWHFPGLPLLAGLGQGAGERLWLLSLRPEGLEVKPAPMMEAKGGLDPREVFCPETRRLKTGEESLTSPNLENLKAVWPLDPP
The conditions noted are these: protein: recombinant; tags: N-terminal GST; dsDNA, one strand shown. In short, it runs like this: as §1

For another assay, the target named is T8, ETS2 (Homo sapiens, UniProt P15036 1-469).
T8 sequence: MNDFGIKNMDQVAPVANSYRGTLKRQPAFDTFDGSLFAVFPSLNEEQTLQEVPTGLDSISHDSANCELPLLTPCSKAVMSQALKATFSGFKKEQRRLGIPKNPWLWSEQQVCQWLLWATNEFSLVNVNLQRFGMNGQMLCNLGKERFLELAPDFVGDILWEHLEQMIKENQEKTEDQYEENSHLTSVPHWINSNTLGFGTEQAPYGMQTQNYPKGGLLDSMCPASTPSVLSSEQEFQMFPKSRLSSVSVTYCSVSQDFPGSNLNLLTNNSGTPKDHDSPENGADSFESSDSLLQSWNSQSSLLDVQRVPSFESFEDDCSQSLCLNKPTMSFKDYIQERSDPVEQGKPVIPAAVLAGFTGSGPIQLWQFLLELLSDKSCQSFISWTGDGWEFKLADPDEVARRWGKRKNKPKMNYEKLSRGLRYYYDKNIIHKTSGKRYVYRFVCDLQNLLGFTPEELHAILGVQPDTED
The conditions noted are these: protein: recombinant; tags: N-terminal GST; dsDNA, one strand shown. In short, it runs like this: as §1

The next assay deals with T9, SPDEF (Homo sapiens, UniProt O95238 1-335).
T9 sequence: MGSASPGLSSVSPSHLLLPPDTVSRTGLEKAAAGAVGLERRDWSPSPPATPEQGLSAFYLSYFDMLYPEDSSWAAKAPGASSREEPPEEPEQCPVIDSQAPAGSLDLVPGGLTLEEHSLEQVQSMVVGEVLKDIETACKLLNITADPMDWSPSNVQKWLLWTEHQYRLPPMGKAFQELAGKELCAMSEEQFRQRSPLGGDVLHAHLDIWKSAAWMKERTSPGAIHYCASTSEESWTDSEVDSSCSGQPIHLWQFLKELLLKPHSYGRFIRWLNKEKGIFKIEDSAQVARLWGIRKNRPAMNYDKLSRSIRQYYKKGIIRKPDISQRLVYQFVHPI
The settings on record: protein: recombinant; tags: N-terminal GST; dsDNA, one strand shown. In short, it runs like this: as §1

The target in the next assay is T10, ETV7 (Homo sapiens, UniProt Q9Y603 1-341).
T10 sequence: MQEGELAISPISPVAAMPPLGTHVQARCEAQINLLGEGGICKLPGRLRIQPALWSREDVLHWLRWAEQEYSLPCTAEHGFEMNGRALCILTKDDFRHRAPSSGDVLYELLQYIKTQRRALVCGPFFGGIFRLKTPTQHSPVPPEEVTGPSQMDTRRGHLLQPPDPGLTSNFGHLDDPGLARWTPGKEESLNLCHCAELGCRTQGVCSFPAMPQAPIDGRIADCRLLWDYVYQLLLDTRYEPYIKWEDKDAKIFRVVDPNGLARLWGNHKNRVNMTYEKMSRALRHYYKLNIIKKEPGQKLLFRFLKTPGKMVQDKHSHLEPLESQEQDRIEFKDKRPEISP
The conditions noted are these: protein: recombinant; tags: N-terminal GST; dsDNA, one strand shown. In short, it runs like this:
as §1

A further assay addresses T11, ELF5 (Homo sapiens, UniProt Q9UKW6-2 1-255).
T11 sequence: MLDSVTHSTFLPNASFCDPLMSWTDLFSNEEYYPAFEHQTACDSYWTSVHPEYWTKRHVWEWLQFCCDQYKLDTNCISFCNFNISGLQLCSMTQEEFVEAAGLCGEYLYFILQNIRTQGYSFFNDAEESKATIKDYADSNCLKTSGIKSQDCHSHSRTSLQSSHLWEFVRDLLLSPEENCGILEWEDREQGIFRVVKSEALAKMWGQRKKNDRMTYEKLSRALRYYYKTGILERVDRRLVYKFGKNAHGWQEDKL
The conditions noted are these: protein: recombinant; tags: N-terminal GST; dsDNA, one strand shown. In short, it runs like this:
as §1

The next assay has as its target T12, ETV3 (Homo sapiens, UniProt P41162-2 1-143).
T12 sequence: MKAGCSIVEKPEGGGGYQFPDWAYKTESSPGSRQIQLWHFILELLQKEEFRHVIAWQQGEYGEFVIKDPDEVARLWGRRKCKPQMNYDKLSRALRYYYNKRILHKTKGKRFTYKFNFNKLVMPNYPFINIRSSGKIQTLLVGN
The conditions noted are these: protein: recombinant; tags: N-terminal GST; dsDNA, one strand shown. In short, it runs like this:
as §1

Another assay addresses ETV6 (Homo sapiens, UniProt P41212 1-452). The conditions noted are these: protein: recombinant; tags: N-terminal GST; dsDNA, one strand shown. In short, it runs like this:
as §1

Chain of ETV6 (P41212 whole entry): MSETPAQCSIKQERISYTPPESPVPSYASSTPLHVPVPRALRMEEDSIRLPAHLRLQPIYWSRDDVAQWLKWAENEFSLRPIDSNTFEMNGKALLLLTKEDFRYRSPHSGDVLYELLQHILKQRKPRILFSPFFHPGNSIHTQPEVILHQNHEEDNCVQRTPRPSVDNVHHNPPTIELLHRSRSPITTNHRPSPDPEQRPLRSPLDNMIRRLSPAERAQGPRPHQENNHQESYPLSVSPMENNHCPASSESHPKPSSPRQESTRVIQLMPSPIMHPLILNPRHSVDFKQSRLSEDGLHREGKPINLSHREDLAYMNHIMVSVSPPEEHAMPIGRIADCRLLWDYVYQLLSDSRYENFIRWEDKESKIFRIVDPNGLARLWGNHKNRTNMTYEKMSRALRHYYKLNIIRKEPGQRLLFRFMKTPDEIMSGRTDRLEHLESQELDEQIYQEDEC
Chain of CRX (O43186 whole entry): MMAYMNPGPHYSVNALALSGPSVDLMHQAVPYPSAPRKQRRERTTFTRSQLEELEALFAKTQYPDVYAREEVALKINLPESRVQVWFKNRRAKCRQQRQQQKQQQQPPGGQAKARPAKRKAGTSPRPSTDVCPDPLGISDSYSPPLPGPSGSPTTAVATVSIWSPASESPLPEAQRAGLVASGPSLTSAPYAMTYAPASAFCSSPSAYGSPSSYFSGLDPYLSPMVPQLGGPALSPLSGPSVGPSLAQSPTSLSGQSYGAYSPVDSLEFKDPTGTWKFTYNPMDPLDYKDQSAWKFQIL
Chain of ETV1 (P50549 whole entry): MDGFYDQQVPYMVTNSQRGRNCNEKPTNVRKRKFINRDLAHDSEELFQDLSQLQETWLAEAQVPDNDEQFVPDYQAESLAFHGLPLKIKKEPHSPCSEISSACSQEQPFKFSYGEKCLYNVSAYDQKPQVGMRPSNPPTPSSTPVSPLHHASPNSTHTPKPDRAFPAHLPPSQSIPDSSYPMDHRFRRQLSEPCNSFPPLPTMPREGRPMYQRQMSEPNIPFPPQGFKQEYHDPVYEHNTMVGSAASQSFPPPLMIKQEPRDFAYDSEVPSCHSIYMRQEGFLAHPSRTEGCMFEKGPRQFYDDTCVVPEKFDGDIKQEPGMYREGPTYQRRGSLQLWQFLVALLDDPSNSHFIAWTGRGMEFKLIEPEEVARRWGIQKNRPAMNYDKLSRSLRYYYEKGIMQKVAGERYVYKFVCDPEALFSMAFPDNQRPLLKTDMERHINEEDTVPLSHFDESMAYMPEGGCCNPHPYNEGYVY
Chain of ELF4 (Q99607 whole entry): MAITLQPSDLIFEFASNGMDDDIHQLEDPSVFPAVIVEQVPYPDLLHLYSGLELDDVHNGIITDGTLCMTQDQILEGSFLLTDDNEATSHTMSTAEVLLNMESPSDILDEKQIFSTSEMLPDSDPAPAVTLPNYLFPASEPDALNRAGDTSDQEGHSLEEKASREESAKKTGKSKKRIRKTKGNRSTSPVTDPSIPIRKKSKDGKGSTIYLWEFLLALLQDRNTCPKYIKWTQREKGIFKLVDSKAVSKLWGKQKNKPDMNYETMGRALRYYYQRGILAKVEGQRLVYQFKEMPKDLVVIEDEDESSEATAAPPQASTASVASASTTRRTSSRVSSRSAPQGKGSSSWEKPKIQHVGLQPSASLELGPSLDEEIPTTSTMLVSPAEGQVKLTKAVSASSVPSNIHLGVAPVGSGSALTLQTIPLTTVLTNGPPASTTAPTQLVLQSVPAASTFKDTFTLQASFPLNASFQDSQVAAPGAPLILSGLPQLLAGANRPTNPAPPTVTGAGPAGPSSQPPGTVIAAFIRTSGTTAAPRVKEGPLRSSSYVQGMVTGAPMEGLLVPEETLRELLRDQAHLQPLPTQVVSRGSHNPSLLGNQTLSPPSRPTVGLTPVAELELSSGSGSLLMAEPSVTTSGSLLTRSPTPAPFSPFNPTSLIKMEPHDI
Chain of HSF1 (Q00613 whole entry): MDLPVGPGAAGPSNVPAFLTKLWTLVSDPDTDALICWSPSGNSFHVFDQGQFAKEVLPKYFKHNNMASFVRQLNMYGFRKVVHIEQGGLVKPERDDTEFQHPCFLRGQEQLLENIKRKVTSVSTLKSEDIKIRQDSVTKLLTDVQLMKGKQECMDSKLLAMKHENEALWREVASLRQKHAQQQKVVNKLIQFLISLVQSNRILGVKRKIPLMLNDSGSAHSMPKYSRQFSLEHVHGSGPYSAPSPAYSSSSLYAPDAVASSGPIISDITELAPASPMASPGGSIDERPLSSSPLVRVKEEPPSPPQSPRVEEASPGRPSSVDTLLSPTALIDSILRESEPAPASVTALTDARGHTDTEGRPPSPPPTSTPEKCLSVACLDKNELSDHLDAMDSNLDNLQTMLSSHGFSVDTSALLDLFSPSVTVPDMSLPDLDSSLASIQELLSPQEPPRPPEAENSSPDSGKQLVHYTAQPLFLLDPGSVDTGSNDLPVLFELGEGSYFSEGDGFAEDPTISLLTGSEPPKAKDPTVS
Chain of ETV5 (P41161 whole entry): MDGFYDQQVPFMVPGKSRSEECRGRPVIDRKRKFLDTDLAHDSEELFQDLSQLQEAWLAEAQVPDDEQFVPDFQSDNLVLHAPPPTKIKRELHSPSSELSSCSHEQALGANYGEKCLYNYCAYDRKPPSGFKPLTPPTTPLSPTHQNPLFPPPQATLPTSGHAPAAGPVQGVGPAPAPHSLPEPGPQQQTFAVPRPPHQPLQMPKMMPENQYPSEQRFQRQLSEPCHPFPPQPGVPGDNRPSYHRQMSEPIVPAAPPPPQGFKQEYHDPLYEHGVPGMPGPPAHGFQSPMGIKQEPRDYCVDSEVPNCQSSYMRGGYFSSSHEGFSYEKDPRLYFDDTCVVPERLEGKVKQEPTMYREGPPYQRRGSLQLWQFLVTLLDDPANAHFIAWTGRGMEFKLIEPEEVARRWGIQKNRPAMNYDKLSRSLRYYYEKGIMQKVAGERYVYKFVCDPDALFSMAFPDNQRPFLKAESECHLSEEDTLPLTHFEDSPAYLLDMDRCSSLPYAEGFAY

Turning to CTAGAT, the binding signal with FEV is 1.13 fold enrichment (6-mer frequency, TF over GST control); in the assay with ETV5 it was 1.19 fold enrichment (6-mer frequency, TF over GST control); with HSF1 it was 2.7 fold enrichment (6-mer frequency, TF over GST control); with SPIC, 1.16 fold enrichment (6-mer frequency, TF over GST control); with ELF4 it was 1.16 fold enrichment (6-mer frequency, TF over GST control); with ELK4 it was 1.17 fold enrichment (6-mer frequency, TF over GST control). The binding signal was 1.17 fold enrichment (6-mer frequency, TF over GST control) in the assay with ETV2; 1.15 fold enrichment (6-mer frequency, TF over GST control) with ELF3; 1.83 fold enrichment (6-mer frequency, TF over GST control) with CRX; 1.17 fold enrichment (6-mer frequency, TF over GST control) with ETV1; 1.24 fold enrichment (6-mer frequency, TF over GST control) with ERF; 1.34 fold enrichment (6-mer frequency, TF over GST control) in the assay with ETV3L. In addition, the binding signal with ETS2 was 1.2 fold enrichment (6-mer frequency, TF over GST control); in the assay with SPDEF, 1.26 fold enrichment (6-mer frequency, TF over GST control); with ETV7, 1.2 fold enrichment (6-mer frequency, TF over GST control); with ELF5, 1.11 fold enrichment (6-mer frequency, TF over GST control); with ETV3, 1.19 fold enrichment (6-mer frequency, TF over GST control); in the assay with ETV6 it was 1.05 fold enrichment (6-mer frequency, TF over GST control).
